# Test results as given in PubChem BioAssay AID720504 (National Center for Advancing Translational Sciences (NCATS), 2013).
# The whole screen tested about 360,000 compounds, of which about 10,000 (2.8%) were called active. About 4% were inconclusive and are not listed. Calls follow the shape of the dose curve; as a rule, active = well fitted inhibition curve with a large enough effect; inconclusive = small, poorly fitted or top-dose-only effect; inactive = flat fitted curve, though single readings scatter. What follows is part of a selection rich in actives, with near analogues and random picks from the rest.
# Biological target: Serine/threonine-protein kinase PLK1 (Homo sapiens) (UniProt P53350)
# Sequence (P53350 whole entry, looked up, the tested form may be a part): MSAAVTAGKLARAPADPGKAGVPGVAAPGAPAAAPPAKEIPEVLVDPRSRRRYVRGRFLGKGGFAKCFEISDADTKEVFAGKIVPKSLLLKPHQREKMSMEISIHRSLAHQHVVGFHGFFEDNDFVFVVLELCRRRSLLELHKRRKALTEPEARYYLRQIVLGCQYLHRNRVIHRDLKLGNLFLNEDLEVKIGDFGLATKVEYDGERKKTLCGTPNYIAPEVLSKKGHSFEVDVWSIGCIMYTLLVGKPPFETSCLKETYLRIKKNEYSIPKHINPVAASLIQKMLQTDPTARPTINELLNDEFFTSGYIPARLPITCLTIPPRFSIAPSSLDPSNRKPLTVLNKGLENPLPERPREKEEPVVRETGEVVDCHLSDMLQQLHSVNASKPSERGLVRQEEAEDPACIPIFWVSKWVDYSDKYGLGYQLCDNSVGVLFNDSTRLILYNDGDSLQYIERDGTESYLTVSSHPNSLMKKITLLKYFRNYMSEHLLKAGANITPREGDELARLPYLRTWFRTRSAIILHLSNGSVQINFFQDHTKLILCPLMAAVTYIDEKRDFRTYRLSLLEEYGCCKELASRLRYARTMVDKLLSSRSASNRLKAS
# Assay: qHTS for Inhibitors of PLK1-PDB (polo-like kinase 1 - polo-box domain): Primary Screen; also: nearly all actives have a fitted effect of over 65% in size; as to max response, negative = inhibition: series mostly up to about 57 µM
# Settings: Plk1 PBD binding of FITC phosphopeptide, fluorescence polarization
# % is scaled to controls: 0 for no effect and ±100 for the full control effect; potency is read from the fitted curve at half-maximal effect.
SMILES,"max response, negative = inhibition",Potency
CC(C)=C1SC(N2CCN(c3cccc(C)c3)CC2)=NC1=O,-13.5% (inactive),
COc1ccccc1Cc1c(-c2ccc(Cl)cc2)nc2c3ccccc3ccn12,-5.7% (inactive),
Cc1cc(C(=O)CC#N)c(C)n1-c1c(C)n(C)n(-c2ccccc2)c1=O,,21.2 µM (active)
O=C(c1ncn2c1c(=O)[nH]c1ccccc12)N1CCc2ccccc2C1,6.5% (inactive),
Cc1cc(C)n2c(Nc3c(C)cccc3C)c(CCc3ccccc3)nc2n1,-7.58% (inactive),
O=S1(=O)C[C@@H](N2CCN(CCO)CC2)[C@H](COCc2ccccc2)N1,-14.5% (inactive),
Cc1ccc(S(=O)(=O)N2C[C@@H](C)[C@]3(C2)[C@H](O)[C@H](OC(=O)NCc2ccccc2)C[C@H]2C(=O)N(c4ccccc4)C(=O)[C@H]23)cc1,-4.82% (inactive),
COc1cc(/C=N/O)cc(Br)c1OS(=O)(=O)c1ccc(C)cc1,4.61% (inactive),
COc1ccc(CCNC(=O)Cn2c(=O)n(CC3CCCO3)c(=O)c3ccccc32)cc1OC (stereo not drawn),-13.3% (inactive),
Nc1ccc2[nH]c(=S)sc2c1,,2.99 µM (active)
CCC(=O)N1Cc2cc(C(=O)NCc3cccc(F)c3)nc(-c3cccc(C4=CCCC4)c3)c2[C@H]1CCO,-10.3% (inactive),
CSc1ccc(CN2CCC2(C)C(=O)NCc2ccccc2Br)cc1 (stereo not drawn),2.74% (inactive),
CC(C)OC(=O)CC(=O)CC(O)c1cccc([N+](=O)[O-])c1 (stereo not drawn),-7.74% (inactive),
CC(C)(C(=O)N1CCC1(C)C(=O)NS(=O)(=O)c1ccc(Br)cc1)c1ccccc1 (stereo not drawn),-7.26% (inactive),
CCCCCNC(=O)C1C(=O)Nc2ccccc2C(=O)N1C(C)(C)C (stereo not drawn),-13.8% (inactive),
COc1ccc(OC)c(S(=O)(=O)n2c([N+](=O)[O-])cnc2C)c1,-9.42% (inactive),
COc1cccc(-c2cc(C(=O)N/N=C/c3ccc(OC)c(COC(C)=O)c3)c3ccccc3n2)c1,,29.9 µM (active)
Cc1cc(C)nc(SCc2nnc(SCC(=O)Nc3ncc(C)s3)n2Cc2ccco2)n1,-1.22% (inactive),
O=C(O)CCn1cc(/C=C/C(=O)c2ccc(Cl)cc2)c(-c2cccc(Br)c2)n1,,21.2 µM (active)
CCCN(CCC)C(=O)C1c2ccccc2Oc2ccccc21,-4.59% (inactive),
COc1ccc(C(C(=O)NC(C)(C)C)N(Cc2ccc(F)cc2)C(=O)CCC(=O)Nc2cc(C)on2)cc1 (stereo not drawn),-11.5% (inactive),
O=C(O)/C=C/C(=O)NNc1ccc([N+](=O)[O-])cc1,,6.7 µM (active)

SMILES,"max response, negative = inhibition",Potency
CSc1sc(C(=O)NC(=O)NCc2cccnc2)c(C)c1-c1ccon1,-0.192% (inactive),
OCCN1CCN(c2ncnc3c2ncn3[C@H]2CN(Cc3ccco3)C[C@@H](CO)O2)CC1,-11.1% (inactive),
NS(=O)(=O)c1ccc(NC(=S)N2CCCC2)cc1,-13.8% (inactive),
O=C(COC(=O)Cc1ccc(Cl)cc1Cl)NCc1ccco1,-7.73% (inactive),
COc1ccc(/C=N/NC(=O)C(C)N(c2ccc(OC)cc2)S(C)(=O)=O)cc1 (stereo not drawn),,26.7 µM (active)
Cc1ccc2c(c1)C(c1ccccc1)N(C(=O)c1ccc(F)cc1)CC(=O)N2 (stereo not drawn),-0.372% (inactive),
COc1ccc(OC)c(CNC(=O)Cn2nc(C)c3c(C)n(-c4ccc(C)cc4)nc3c2=O)c1,,26.7 µM (active)
Cc1ccc(CNC(=O)Cc2cn(C)c3ccccc23)cc1,-3.92% (inactive),
Cc1cc([N+](=O)[O-])c(N2CCC[C@@H]2C(=O)O)c([N+](=O)[O-])c1,-4.11% (inactive),
CCC(C)CN1C(=O)CSCC1(C)C(=O)NCc1ccccc1 (stereo not drawn),-12.2% (inactive),
CC(=O)C[C@@H]1OC[C@H](CO)N1S(=O)(=O)c1ccc(C)cc1,-6.97% (inactive),
COc1cccc(NC(=O)C2(C)CCN2Cc2ccccc2Cl)c1 (stereo not drawn),4.24% (inactive),
CC(C)C1Cc2[nH][nH]c(=O)c2C(c2ccc(Cl)cc2)O1 (stereo not drawn),-26.3% (inactive),
NC(=O)CSc1nnc(-c2cccc(S(=O)(=O)N3CCOCC3)c2)o1,-12.4% (inactive),
CCNC(=O)C1(C)CCCN1C(=O)c1ccc(N(C)C)cc1 (stereo not drawn),-10.7% (inactive),
O=C1C=C(c2ccc(Cl)cc2)C(=O)N1Nc1ccccc1,,6.7 µM (active)
CCc1nnc(SCc2cccc(F)c2)nc1CC,1.21% (inactive),
COc1ccc(C(C(=O)Nc2c(C)cccc2C)N2CCN(c3ccc(C)cc3)CC2)cc1 (stereo not drawn),-1.1% (inactive),
NCCCCC(C(=O)O)N(C(=O)OCc1ccccc1)C(=O)OCc1ccccc1 (stereo not drawn),-19.2% (inactive),
CCOC(=O)[C@]12CCCC=C1N(CCC1=CCCCC1)C(=O)[C@H](CC(=O)NCCCOC)C2,2.46% (inactive),
CC(C)c1ccc(NC(=S)NC2CC3C=CC2C3)cc1 (stereo not drawn),-23.1% (inactive),
Cc1sc(NC(=O)C2=COCCO2)c(C#N)c1C,,11.9 µM (active)

SMILES,"max response, negative = inhibition",Potency
CC(=O)c1sc(N/N=C/c2ccc(C(C)C)cc2)nc1C,11.6% (inactive),
O=C(C1CC(=O)N(C2CCCCC2)C1)N1CCN(c2ccccc2)CC1 (stereo not drawn),-15.5% (inactive),
CCOC(=O)N1CCN(C(=O)C2CC(c3ccc(F)cc3)=NO2)CC1 (stereo not drawn),-12.9% (inactive),
COCCCNC(=O)c1ccc(CNS(=O)(=O)c2ccc(NC(C)=O)cc2)cc1,,26.7 µM (active)
Cc1ccc(NC(=O)CCNS(=O)(=O)c2ccc3c(c2)oc(=O)n3C)cc1C,0.556% (inactive),
COc1ccc(-c2[nH]nc3c2C(c2ccncc2)C(C#N)=C(N)O3)cc1 (stereo not drawn),-28.1% (inactive),
CC1(C(=O)Nc2cccc3c2CCCC3)CCN1C(=O)CCc1ccc(Cl)cc1Cl (stereo not drawn),0.165% (inactive),
Cc1cccc(C)c1NC(=O)C(c1cccc(F)c1)N1CCN(C)CC1 (stereo not drawn),-7.61% (inactive),
C[C@@H]1CN([C@H](C)CO)C(=O)CCCn2cc(nn2)CO[C@H]1CN(C)S(=O)(=O)c1ccc(Oc2ccccc2)nc1,-19.7% (inactive),
CC1=NN(C(=O)c2ccccc2Br)C(O)(c2cccnc2)C1 (stereo not drawn),-6.62% (inactive),
CCCOc1ccc(F)cc1-c1cc(C(=O)Nc2ccc(F)cc2)[nH]n1,6.37% (inactive),
CCOc1ccc(OCC)c(NC(=O)CCS(=O)(=O)c2ccc(C)cc2)c1,-5.07% (inactive),
CCOc1ccc(-c2cc(C(=O)N/N=C/c3ccc(O)cc3)c3ccccc3n2)cc1,1.12% (inactive),
Cc1[nH]c2ccccc2c1C(=O)CN1CC(C)CC(C)C1 (stereo not drawn),-9.93% (inactive),
Cc1ccc(-c2ccc(/C=C(\C#N)C(N)=S)o2)c([N+](=O)[O-])c1,,26.7 µM (active)
Cc1c(NC(=O)CSc2nnnn2-c2ccc(C(=O)O)cc2)c(=O)n(-c2ccccc2)n1C,-21.9% (inactive),
Cc1ccccc1NC(=O)Cc1nc(COC(=O)C(C)(C)Oc2ccc(Cl)cc2)cs1,-1.61% (inactive),
CCOc1ccccc1NC(=O)CCS(=O)(=O)c1cccc2nsnc12,7.52% (inactive),
Cc1cc(C(=O)CC#N)c(C)n1CC(F)(F)F,-1.11% (inactive),
CCOC(=O)NNC(=O)c1ccc(Cl)cc1,-5.54% (inactive),
CCN(CC)S(=O)(=O)c1ccc(NC(=O)c2cnc(C)cn2)cc1,1.21% (inactive),
CC(=O)Nc1ccccc1NC(=O)c1cc(C)cc(C)c1,,9.47 µM (active)

SMILES,"max response, negative = inhibition",Potency
CC(=O)c1ccccc1NC(=O)C1CC(=O)N(c2ccc3c(c2)OCCO3)C1 (stereo not drawn),7.84% (inactive),
Cc1ccc(Cl)c(OCC(=O)N(C)CC(=O)Nc2ccc(N3CCOCC3)cc2)c1,-2.7% (inactive),
Cc1ccccc1S(=O)(=O)NC(=O)C1(C)CCN1C(=O)Cc1ccc(Cl)cc1Cl (stereo not drawn),-14.1% (inactive),
Cc1cccc(N2CCN(C(=O)c3ccccc3NC(=O)C3CCCCC3C(=O)O)CC2)c1 (stereo not drawn),-5.42% (inactive),
COc1ccc(NC2CCCN(C(=O)c3ccccc3-c3ncc[nH]3)C2)cc1 (stereo not drawn),-9.12% (inactive),
c1ccc(Cn2nnc3c(NCC4CC4)ncnc32)cc1,-24.2% (inactive),
O=C(NCc1ccco1)c1cccc(-c2ccc3nncn3c2)c1,6.92% (inactive),
CCn1c(Cc2cccs2)nnc1SCC(=O)c1ccc(C)cc1,,16.8 µM (active)
CC(C)Nc1ncnc2c1ncn2[C@H]1CN(Cc2ccncc2)C[C@@H](CO)O1,0.157% (inactive),
CCn1cc(CCC(=O)NCc2ccc(F)cc2)c2ccccc21,,23.8 µM (active)
Cc1nccn1-c1ccc(NC(=O)[C@H]2O[C@@H](n3ccc(=O)[nH]c3=O)[C@H](O)[C@@H]2O)cc1,0.546% (inactive),
CC1(C(=O)Nc2cccnc2)Cc2c(-c3ccccc3)ccnc2O1 (stereo not drawn),-6.2% (inactive),
COc1ccc(CNC(=O)COC(=O)c2c(C)nn(-c3ccccc3)c2C)cc1OC,-2.1% (inactive),
CCCNC(=O)C1(C)CCCN(C(=O)c2cccc(OC(C)=O)c2C)C1 (stereo not drawn),2.94% (inactive),
C=CCOc1ccc(/C=N/NC(=O)C(C)Sc2ccccn2)cc1OCC (stereo not drawn),-12.5% (inactive),
O=c1cc(-c2ccccc2)nc(N2CCCCC2)[nH]1,,23.8 µM (active)
CCc1c(N=O)c(-c2ccccc2)n(O)[n+]1[O-],-2.08% (inactive),
O=C(CN1CCN(c2ccccn2)CC1)Nc1ccc(Br)cc1,-15.1% (inactive),
COC(=O)[C@]12CCCCC=C1N(CCC1=CCCCC1)C(=O)[C@H](CC(=O)N1CCSCC1)C2,-4.1% (inactive),
CCn1c(SCC(=O)Nc2ccc(S(=O)(=O)Nc3onc(C)c3C)cc2)nnc1-c1ccccc1,3.27% (inactive),
Fc1ccc(/C=N/n2c(COc3ccccc3)n[nH]c2=S)cc1,,23.8 µM (active)
CCc1ccccc1S(=O)(=O)Cc1ccc(C(=O)NCCc2ccccc2)o1,,26.7 µM (active)
